Assay results taken from PubChem BioAssay AID1851 (National Center for Advancing Translational Sciences (NCATS), 2009).
Several values for one entry are separate records, joined by “and”; a condition that tells them apart may be missing. Identical values can stand only once. Among all 16,000 compounds or so, about 4,000 (25%) were called active. Another 26% or so got no clear call; they are omitted. Only a sample is shown. Unmarked numbers belong to inactive results. The call rests on the fitted dose curve; in most records, active means well fitted curve in the direction sought with a large enough effect; inconclusive means small, poorly fitted or top-dose-only effect, or effect the other way; inactive means no such curve, though single readings can be large or run the other way.

The compounds below were run against Cytochrome P450 2C9 (Homo sapiens) (UniProt P11712) (assay: Cytochrome panel assay with activity outcomes). Details: recombinant CYP, pro-luciferin dealkylation, luminescence, p450-cyp2c9; series mostly up to 57.1 µM.
On the % scale 0 is the no-effect control and ±100 the full control effect.

Sequence of Cytochrome P450 2C9 (Homo sapiens) (P11712 whole entry, looked up): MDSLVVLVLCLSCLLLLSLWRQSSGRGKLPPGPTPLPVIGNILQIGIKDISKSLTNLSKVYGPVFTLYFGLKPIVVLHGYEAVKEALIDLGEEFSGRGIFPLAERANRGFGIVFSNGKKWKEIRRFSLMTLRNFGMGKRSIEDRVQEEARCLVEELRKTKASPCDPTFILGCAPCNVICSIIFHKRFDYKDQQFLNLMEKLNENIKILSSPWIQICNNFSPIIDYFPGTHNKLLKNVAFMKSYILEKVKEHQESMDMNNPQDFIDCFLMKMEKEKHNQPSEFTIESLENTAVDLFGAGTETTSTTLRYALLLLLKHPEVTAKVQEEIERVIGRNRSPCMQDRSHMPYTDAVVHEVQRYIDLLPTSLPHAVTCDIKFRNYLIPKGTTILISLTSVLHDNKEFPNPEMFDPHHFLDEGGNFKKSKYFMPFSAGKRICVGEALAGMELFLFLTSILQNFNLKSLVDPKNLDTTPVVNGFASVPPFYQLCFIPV

SMILES	activity, negative = inhibition	AC50
COc1ccc(C(=O)Nc2cccc(OC(=O)c3ccc(C)c(C)c3)c2)cc1	–	3.55 µM (active)
O[C@H](CN1CCN(c2cccc(Cl)c2)CC1)C(c1ccccc1)c1ccccc1	–	inactive
CCc1cc2c(NCc3ccco3)ncnc2s1	–	4.47 µM (active)
C/C(CCN1CCCCc2nc(C)c(C)cc21)=N\O[C@@H](C)c1cn([C@H](CO)Cc2ccccc2)nn1	6.66% [at 11.4 µM] and -0.809% [at 11.4 µM]	–
CN1CCN(CCCNC(=O)c2ccc(CSCc3cccc(Cl)c3)o2)CC1	–	inactive
O=C(c1cc(C(F)(F)F)cc(C(F)(F)F)c1)N1CCC2(CCCN(c3ncccn3)C2)CC1	–	inactive
OCCN1CCN(CCC=C2c3ccccc3Sc3ccc(Cl)cc32)CC1	–	inactive
CC(C)(C)COS(=O)OCC(C)(C)C	-7.38% [at 11.4 µM]	–
CC[C@H]1CC[C@H]2[C@@H]3CC=C4C[C@H](OC(C)=O)[C@@H](N)C[C@@]4(C)[C@H]3CC[C@@]12C	13.7% [at 11.4 µM]	–
CN(C)c1ncc2nc(-c3cc(F)cc(F)c3)c(=O)n(Cc3cccs3)c2n1	–	inactive
Cc1nn(-c2ccccc2)c2c1C(=O)N(Cc1ccccc1)C(=O)C(C)(C)C2	–	17.8 µM (active)
CC(=O)NC1(c2cccc(F)c2)CCN(CC(=O)NC(C)C)CC1	–	inactive
Cc1cc(C)nc(Nc2ncc(O)n2-c2ccccc2)n1	–	inactive
O=C1CC[C@](CCc2nc3ccccc3[nH]2)(c2ccccc2)C(=O)N1	-12.8% [at 11.4 µM]	–
COC(=O)N1CCC2(CC1)CCN(c1ncccn1)CC2	–	inactive
CN(C)C(=O)c1cn(N(C)c2ncc(C(F)(F)F)cc2Cl)c(=O)c2ccccc12	–	2.82 µM (active)
OC[C@@H]1O[C@@H](N2CCN([C@@H]3O[C@@H](CO)[C@@H](O)[C@H](O)[C@H]3O)CC2)[C@@H](O)[C@H](O)[C@H]1O	7.18% [at 11.4 µM]	–
COc1ccc(/C(O)=C2\C(=O)C(=O)N(c3cc(C)on3)C2c2ccc(OC)c(OC)c2)cc1OC (stereo unspecified)	–	inactive
CC[N+](CC)(CC)CC[C@](O)(c1ccccc1)C1CCCCC1	–	inactive
COCCn1c(=O)c(-c2cccc(C#N)c2)nc2cnc(OCc3ccccc3)nc21	–	10 µM (active)
COc1cccc(-c2cncnc2NC2CCNCC2)c1	28.5% [at 2.29 µM]	–
COc1ccc(CNc2ncnc3ccc(-c4ccccc4OC)cc23)c(OC)c1	–	0.398 µM (active)
O=C(NCC1CCCO1)C1CCC(=O)N1CCc1ccccc1 (stereo unspecified)	–	inactive
Cn1cc(-c2nc3cnc(N4CCNCC4)nc3n(C)c2=O)c2ccccc21	–	7.94 µM (active)
COc1ccccc1OC[C@H](O)COC(N)=O	–	inactive
O=C(N/N=C/c1ccc(Cl)cc1Cl)Nc1ccccc1	–	inactive
